The record followed here is PubChem BioAssay AID504715 (Sanford-Burnham Center for Chemical Genomics, 2011).

Some of the results follow. A number with no mark means an inactive call.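 How the source made its calls: active means compounds giving 40% or more inhibition at 20 µM in any one of the three replicates; inactive means the rest.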

For this assay, the target named is Uracil-DNA glycosylase (Escherichia coli (strain K12)) (UniProt P12295). The experiment in a line: uracil-DNA glycosylase inhibition, oligo cleavage readout – biochemical, single concentration, fluorescence, FAM/TAMRA oligo, counter-screen for APOBEC3G inhibitor project, confirmation (AID 504715).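 Further: plate controls were DMSO wells with UDG and oligo for no effect and DMSO wells lacking both for full effect; inhibitors lower the FAM signal released by uracil excision and alkaline cleavage.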 Particulars: UDG counterscreen, at 20 µM, hits give high values. For orientation: A counterscreen serves to expose hits that act by an unwanted route or on another target.
Chain of Uracil-DNA glycosylase (Escherichia coli (strain K12)) (P12295 whole entry, looked up): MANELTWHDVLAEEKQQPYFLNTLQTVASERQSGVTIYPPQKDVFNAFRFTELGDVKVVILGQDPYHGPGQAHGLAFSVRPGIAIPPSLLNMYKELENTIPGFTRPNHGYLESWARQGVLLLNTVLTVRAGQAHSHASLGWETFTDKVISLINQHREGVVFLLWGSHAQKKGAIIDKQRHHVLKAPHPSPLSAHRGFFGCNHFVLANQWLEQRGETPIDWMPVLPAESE

As to `COC(=O)N(c1ccc(OC)cc1)P1(=S)OCCC(C)O1` (stereo unspecified), the inhibition – broadly, the change of the read-out against control, counted positive when it falls – was -3.68%.
